Test results from PubChem BioAssay (Tox21).
Records with an inconclusive call do not appear. Calls of active or inactive are those of the source. The call rests on the fitted dose curve; in most records, active means well fitted curve in the direction sought with a large enough effect in the repeat runs; inconclusive means weak or mixed curves; inactive means no such curve, though single readings can be large; an effect the other way counts as inactive or inconclusive.

What was measured:
[1] = A CellTox Green Cytotoxicity Assay to monitor cytotoxicity in HEK293 cells - 40 hour (AID 1224871); details: CellTox Green fluorescence; series mostly up to 76.8 µM; further: nearly all actives have a fitted effect of over 45% in size
Procedure, shortened: (§1)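 Each value comes from one timepoint of a single continuous run in which HEK293 cells with CellTox Green were exposed to compound for up to 40 h at 37 C, dye fluorescence rising with cell death.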

[2] = qHTS RealTime-Glo MT Cell Viability Assay in HEK293 cells - 16 hour (AID 1224872); details: RealTime-Glo luminescence; series mostly up to 76.8 µM; further: top concentration of the series differs between compounds; nearly all actives have a fitted effect of over 50% in size
Procedure, shortened: (§2)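 Homogeneous bioluminescent viability format in HEK293 cells (600 cells/well). Following 5 h at 37 C/5% CO2, 23 nL compound was pintooled; the signal was measured repeatedly during 40 h incubation.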

[3] = qHTS RealTime-Glo MT Cell Viability Assay in HepG2 cells - 8 hour (AID 1224873); details: RealTime-Glo luminescence; series mostly up to 76.8 µM; further: nearly all actives have a fitted effect of over 55% in size
Procedure, shortened: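 HepG2 cells mixed with RealTime-Glo MT reagents (NanoLuc plus cell-permeant prosubstrate) were seeded at 600 cells/well, incubated 5 h at 37 C/5% CO2, then pinned with compounds in DMSO; nonlytic luminescence tracked viability during 40 h treatment.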

[4] = qHTS RealTime-Glo MT Cell Viability Assay in HEK293 cells - 40 hour (AID 1224874); details: RealTime-Glo luminescence; max response: hits give low values; further: nearly all actives have a fitted effect of over 50% in size
Procedure, shortened: (§3)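 qHTS format; HEK293 cells with NanoLuc/prosubstrate reagent, 37 C/5% CO2 for 5 h pre-dosing; compounds 23 nL in DMSO; luminescence at each time point reflects viable cells.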

[5] = A CellTox Green Cytotoxicity Assay to monitor cytotoxicity in HEK293 cells - 24 hour (AID 1224875); details: CellTox Green fluorescence; series mostly up to 76.8 µM; further: nearly all actives have a fitted effect of over 45% in size
Procedure, shortened: as §1

[6] = A CellTox Green Cytotoxicity Assay to monitor cytotoxicity in HepG2 cells - 16 hour (AID 1224876); details: CellTox Green fluorescence; series mostly up to 76.8 µM; further: nearly all actives have a fitted effect of over 45% in size
Procedure, shortened: (§4)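 Continuous culture of HepG2 cells with a membrane-impermeant DNA dye; rising fluorescence marks dead cells. Compound exposure lasted up to 40 h at 37 C, with reads every 8 h from 0 h.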

[7] = qHTS RealTime-Glo MT Cell Viability Assay in HepG2 cells - 32 hour (AID 1224877); details: RealTime-Glo luminescence; series mostly up to 76.8 µM; further: nearly all actives have a fitted effect of over 55% in size
Procedure, shortened: (§5)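 Cell number in HepG2 cultures estimated from NanoLuc luminescence generated by metabolic reduction of a prosubstrate by living cells. The homogeneous, nonlytic format allowed repeated reads at 0, 8, 16, 24, 32 and 40 h of compound exposure.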

[8] = A CellTox Green Cytotoxicity Assay to monitor cytotoxicity in HepG2 cells - 40 hour (AID 1224879); details: CellTox Green fluorescence; series mostly up to 76.8 µM; further: nearly all actives have a fitted effect of over 40% in size
Procedure, shortened: as §4

[9] = qHTS RealTime-Glo MT Cell Viability Assay in HEK293 cells - 0 hour (AID 1224880); details: RealTime-Glo luminescence; series mostly up to 76.8 µM; further: top concentration of the series differs between compounds; nearly all actives have a fitted effect of over 45% in size
Procedure, shortened: as §3

[10] = A CellTox Green Cytotoxicity Assay to monitor cytotoxicity in HEK293 cells - 32 hour (AID 1224881); details: CellTox Green fluorescence; series mostly up to 76.8 µM; further: nearly all actives have a fitted effect of over 40% in size
Procedure, shortened: as §1

[11] = A CellTox Green Cytotoxicity Assay to monitor cytotoxicity in HepG2 cells - 0 hour (AID 1224882); details: CellTox Green fluorescence; series mostly up to 76.8 µM; further: nearly all actives have a fitted effect of over 35% in size
Procedure, shortened: as §4

[12] = A CellTox Green Cytotoxicity Assay to monitor cytotoxicity in HepG2 cells - 32 hour (AID 1224883); details: CellTox Green fluorescence; series mostly up to 76.8 µM; further: nearly all actives have a fitted effect of over 50% in size
Procedure, shortened: as §4

[13] = A CellTox Green Cytotoxicity Assay to monitor cytotoxicity in HEK293 cells - 8 hour (AID 1224884); details: CellTox Green fluorescence; series mostly up to 76.8 µM; further: nearly all actives have a fitted effect of over 35% in size
Procedure, shortened: as §1

[14] = qHTS RealTime-Glo MT Cell Viability Assay in HepG2 cells - 16 hour (AID 1224885); details: RealTime-Glo luminescence; series mostly up to 76.8 µM; further: nearly all actives have a fitted effect of over 50% in size
Procedure, shortened: as §5

[15] = qHTS RealTime-Glo MT Cell Viability Assay in HEK293 cells - 24 hour (AID 1224886); details: RealTime-Glo luminescence; series mostly up to 76.8 µM
Procedure, shortened: as §2

[16] = qHTS RealTime-Glo MT Cell Viability Assay in HEK293 cells - 8 hour (AID 1224887); details: RealTime-Glo luminescence; series mostly up to 76.8 µM
Procedure, shortened: as §3

[17] = A CellTox Green Cytotoxicity Assay to monitor cytotoxicity in HEK293 cells - 16 hour (AID 1224888); details: CellTox Green fluorescence; series mostly up to 76.8 µM; further: nearly all actives have a fitted effect of over 35% in size
Procedure, shortened: as §1

[18] = qHTS RealTime-Glo MT Cell Viability Assay in HepG2 cells - 0 hour (AID 1224889); details: RealTime-Glo luminescence; series mostly up to 76.8 µM; further: nearly all actives have a fitted effect of over 50% in size
Procedure, shortened: as §5

[19] = A CellTox Green Cytotoxicity Assay to monitor cytotoxicity in HepG2 cells - 8 hour (AID 1224890); details: CellTox Green fluorescence; series mostly up to 76.8 µM; further: nearly all actives have a fitted effect of over 45% in size
Procedure, shortened: as §4

[20] = A CellTox Green Cytotoxicity Assay to monitor cytotoxicity in HepG2 cells - 24 hour (AID 1224878); details: CellTox Green fluorescence; series mostly up to 76.8 µM; further: nearly all actives have a fitted effect of over 45% in size
Procedure, shortened: as §4
On the % scale 0 is the no-effect control and ±100 the full control effect.

O=C(O)/C=C/c1ccc(/C=C/C(=O)O)cc1
inactive: Potency [1] | Potency [2] | outcome [3] | max response [4] 3.8% | Potency [5] | Potency [6] | Potency [7] | Potency [8] | outcome [9] | Potency [10] | Potency [11] | Potency [12] | Potency [13] | outcome [14] | Potency [15] | Potency [16] | Potency [17] | Potency [18] | Potency [19]

Cc1ncc(CSSCc2cnc(C)c(O)c2CO)c(CO)c1O
inactive: Potency [1] | Potency [2] | outcome [3] | max response [4] 5.83% | Potency [5] | Potency [6] | Potency [7] | Potency [8] | outcome [9] | Potency [10] | Potency [11] | Potency [13] | outcome [14] | Potency [15] | Potency [16] | Potency [17] | Potency [18] | Potency [19]

OCCCCCCO
inactive: Potency [1] | Potency [2] | outcome [3] | max response [4] -17.6% | Potency [5] | Potency [6] | Potency [20] | Potency [8] | outcome [9] | Potency [10] | Potency [11] | Potency [12] | Potency [13] | outcome [14] | Potency [15] | Potency [16] | Potency [17] | Potency [18]

Oc1cc(O)c2c(c1)O[C@H](c1ccc(O)c(O)c1)[C@H](O)C2
inactive: Potency [1] | Potency [2] | outcome [3] | max response [4] 0.448% | Potency [5] | Potency [6] | Potency [20] | Potency [8] | outcome [9] | Potency [10] | Potency [11] | Potency [12] | Potency [13] | outcome [14] | Potency [15] | Potency [16] | Potency [17] | Potency [18] | Potency [19]

CC(C)=CCC/C(C)=C/C(=O)O
inactive: Potency [1] | Potency [2] | outcome [3] | max response [4] 0.0826% | Potency [5] | Potency [6] | Potency [7] | outcome [9] | Potency [10] | Potency [11] | Potency [13] | outcome [14] | Potency [15] | Potency [16] | Potency [17] | Potency [18] | Potency [19]

CCCc1ccccc1O
inactive: Potency [1] | Potency [2] | outcome [3] | max response [4] -8.16% | Potency [5] | Potency [6] | Potency [20] | Potency [8] | outcome [9] | Potency [10] | Potency [11] | Potency [12] | Potency [13] | outcome [14] | Potency [15] | Potency [16] | Potency [17] | Potency [18] | Potency [19]

Nc1ncnc2c1ncn2Cc1c(F)cccc1Cl
inactive: Potency [1] | Potency [2] | outcome [3] | max response [4] -12.1% | Potency [5] | Potency [6] | Potency [20] | Potency [8] | outcome [9] | Potency [10] | Potency [11] | Potency [12] | Potency [13] | outcome [14] | Potency [15] | Potency [17] | Potency [18] | Potency [19]

O=S(=O)(O)c1ccccc1O
inactive: Potency [1] | Potency [2] | outcome [3] | max response [4] 8.61% | Potency [5] | Potency [6] | Potency [20] | Potency [8] | outcome [9] | Potency [10] | Potency [11] | Potency [12] | Potency [13] | outcome [14] | Potency [15] | Potency [16] | Potency [17] | Potency [18] | Potency [19]

CCC(C)OC(=O)N1CCCCC1CCO (stereo unspecified)
inactive: Potency [1] | Potency [2] | outcome [3] | max response [4] -15.9% | Potency [5] | Potency [6] | Potency [20] | Potency [8] | outcome [9] | Potency [10] | Potency [11] | Potency [12] | outcome [14] | Potency [15] | Potency [16] | Potency [17] | Potency [18] | Potency [19]

COc1cc(O)cc(O)c1
inactive: Potency [1] | Potency [2] | outcome [3] | max response [4] 2.03% | Potency [5] | Potency [6] | Potency [7] | Potency [20] | Potency [8] | Potency [10] | Potency [11] | Potency [13] | outcome [14] | Potency [15] | Potency [16] | Potency [17] | Potency [18] | Potency [19]

CSc1ccc(C=O)cc1
inactive: Potency [1] | Potency [2] | outcome [3] | max response [4] 0.555% | Potency [5] | Potency [6] | Potency [7] | Potency [8] | outcome [9] | Potency [10] | Potency [11] | Potency [12] | Potency [13] | outcome [14] | Potency [15] | Potency [16] | Potency [17] | Potency [18]
